The source made the active and inactive calls.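 The calls were made as follows, unless noted: active = inhibition above 20% together with a positive visual image hit; inconclusive = visual image hit but inhibition not above 20%; inactive = no visual image hit.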
Key:
[1] = inhibitors of TNFa-induced NFkB p65 translocation, primary screen, imaging, HUVEC, MLSMR starter and 10KST1 sets (AID 438); settings: HUVEC TNFa-induced p65 nuclear translocation; cell count: measured here: nuclei count (cytotoxicity indicator), at 2.08 µM; inhibition: at 2 µM, stronger effect = higher value, 0% TNFa-plus-vehicle, 100% no-TNFa wells;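 also: compound added about 3h40 before a 20 min TNFalpha stimulation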;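 as to inhibition: signal is the nuclear over cytoplasmic p65 intensity ratio per well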
[2] = inhibitors of mutant huntingtin aggregation, primary screen, imaging, exon1htt(103Q)mCFP cells, high-content imaging (AID 483;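 active = visual image review flags a hit and inhibition of aggregation exceeds 20%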;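 also: compound exposure lasted 3 days before fixation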;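 as to nuclei count: percent of the per-plate median nuclei count of sample wells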); settings: exon1htt(103Q)mCFP cell line, aggregate imaging, at 2 µM; inhibition of aggregation: stronger effect = higher value; nuclei count: measured here: cell count, toxicity
[3] = inhibitors of E-selectin induction by TNFa, primary screen, imaging, HUVEC, immunofluorescence, MLSMR starter and 10KST1 sets (AID 487;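 active = visually confirmed hit in the image check and inhibition above 20%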;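 as to inhibition: signal is fraction of cell area covered by stained E-selectin grains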;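 as to nuclei count: 100% = median nuclei count of all wells on the same plate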); settings: HUVEC TNFalpha-induced E-selectin immunofluorescence imaging, at 2 µM; inhibition: stronger effect = higher value; nuclei count: measured here: cell number, toxicity
[4] = target: Voltage-gated potassium channel subunit beta-2 (Rattus norvegicus) (UniProt P62483); assay: KvBeta enzyme negative modulators, primary screen, biochemical, NADPH fluorescence (AID 622;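 active = fluorescence slope higher than the sample average by over 3 SD, cut at about -0.22 in these data, passing the limit was not always enough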;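 also: slope of raw intensity against log time taken from 70 to 1610 s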); settings: recombinant KvBeta, 4-cyanobenzaldehyde reduction, at 10 µM, stronger effect = higher value
Chain of Voltage-gated potassium channel subunit beta-2 (Rattus norvegicus) (P62483 whole entry, looked up): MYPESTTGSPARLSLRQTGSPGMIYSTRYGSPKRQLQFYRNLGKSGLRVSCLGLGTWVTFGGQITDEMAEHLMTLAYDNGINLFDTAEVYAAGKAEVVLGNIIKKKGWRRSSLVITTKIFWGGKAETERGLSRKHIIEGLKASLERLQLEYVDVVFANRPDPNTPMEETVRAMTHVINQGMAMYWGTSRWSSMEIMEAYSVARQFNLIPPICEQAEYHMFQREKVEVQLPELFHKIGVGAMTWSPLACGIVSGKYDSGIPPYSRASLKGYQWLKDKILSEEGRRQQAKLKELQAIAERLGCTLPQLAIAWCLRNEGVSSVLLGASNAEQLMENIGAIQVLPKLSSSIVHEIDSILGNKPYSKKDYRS

[5] = target: Voltage-gated potassium channel subunit beta-2 (Rattus norvegicus) (UniProt P62483); assay: KvBeta positive modulators, primary screen, biochemical, NADPH fluorescence (AID 623;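 active = NADPH fluorescence slope more negative than the mean of all samples by about 3 SD, 99.7% confidence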;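 also: fluorescence intensity change per second fitted from 20 to 320 s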); settings: Recombinant KvBeta, NADPH fluorescence decrease slope, 10 min; at 10 µM; stronger effect = lower value
[6] = target: Alpha-2C adrenergic receptor (Homo sapiens) (UniProt P18825); assay: modulators of alpha2C/GIRK thallium flux, primary screen, cell-based, HEK293 alpha2C/GIRK1/2 (AID 624;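 active = fluorescence slope after compound addition differing from the mean of all screened samples at 99.7% confidence, in either direction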;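 also: slope of fluorescence ratio to pre-addition baseline per second over 15 to 24 s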); settings: thallium flux BTC fluorescence, at 10 µM, actives lie on both sides
Chain of Alpha-2C adrenergic receptor (Homo sapiens) (P18825 whole entry, looked up): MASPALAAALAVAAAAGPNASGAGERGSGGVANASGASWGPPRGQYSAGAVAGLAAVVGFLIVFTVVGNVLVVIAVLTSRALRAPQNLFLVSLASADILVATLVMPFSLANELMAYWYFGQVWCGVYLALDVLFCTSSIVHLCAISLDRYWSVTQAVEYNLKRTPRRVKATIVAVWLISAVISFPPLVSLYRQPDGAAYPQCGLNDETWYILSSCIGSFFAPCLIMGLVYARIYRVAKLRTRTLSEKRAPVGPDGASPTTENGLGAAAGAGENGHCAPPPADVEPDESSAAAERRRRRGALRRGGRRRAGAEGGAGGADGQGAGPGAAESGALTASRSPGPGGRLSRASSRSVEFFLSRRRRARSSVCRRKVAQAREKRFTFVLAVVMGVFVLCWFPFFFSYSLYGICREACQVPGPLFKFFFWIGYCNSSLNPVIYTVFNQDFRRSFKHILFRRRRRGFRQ

[7] = inhibitors of Sendai virus-induced IRF3 signaling, primary screen, TLR/RLR signaling modifier project, cell-based, Sendai virus stimulus, luciferase, 10K MLSCN set (AID 602276;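 active = inhibition at or above 50% at 10 µM; inactive = inhibition below 50%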;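 also: firefly luciferase from ISG56 promoter only with Renilla not read in this screen; 0% = Sendai virus plus DMSO and 100% = medium plus DMSO without virus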); settings: HEK293 RL24 IRF3 luciferase reporter, at 10 µM, stronger effect = higher value
[8] = inhibitors of poly I:C-induced TLR3 signaling, primary screen, cell-based, poly I:C stimulus, luciferase, 10K MLSCN set (AID 602277;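 active = inhibition of the reporter signal at or above 50%; inactive = inhibition below 50%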); settings: HEK293-TLR3 RL24 IRF3 luciferase reporter, at 10 µM, stronger effect = higher value

Compound | cell count [1] | inhibition [1] | inhibition of aggregation [2] | nuclei count [2] [%] | inhibition [3] | nuclei count [3] [%] | fluorescence slope [4] | NADPH fluorescence slope [5] | slope [6] | inhibition [7] | inhibition [8]
CCOc1ccc(C2C(C#N)=C(N)Oc3cc(C)n(Cc4ccco4)c(=O)c32)cc1OC (stereo not drawn) | 746 | 2.4% (inactive) | 9.6% (inactive) | 74 | -11.3% (inactive) | 105 | -0.491 (inactive) | -2e-05 (inactive) | 0.00471 (inactive) | 7.22% (inactive) | 11.1% (inactive)
COc1ccc(S(=O)(=O)N2CCCC(C(=O)NCc3ccccn3)C2)cc1 (stereo not drawn) | 291 | -2.2% (inactive) | 8.2% (inactive) | 72.3 | 1.9% (inactive) | 76.8 | -0.477 (inactive) | -2.4e-05 (inactive) | 0.00625 (inactive) | 12.7% (inactive) | 35.6% (inactive)
COc1ccc(N(CC(=O)Nc2cc(C)ccc2C)S(=O)(=O)c2c(C)nn(C)c2C)cc1 | 499 | -2.3% (inactive) | 30.5% (inactive) | 65.3 | -8.4% (inactive) | 101 | -0.603 (inactive) | -2.9e-05 (inactive) | 0.0057 (inactive) | -2.9% (inactive) | 21.3% (inactive)
Cc1cc(C)n(-c2nc3nonc3nc2-n2nc(C)cc2C)n1 | 797 | -15.2% (inactive) | -2.2% (inactive) | 110 | -20.5% (inactive) | 106 | -0.416 (inactive) | -2e-05 (inactive) | 0.00318 (inactive) | 11.8% (inactive) | 27.1% (inactive)
O=c1c2ccccc2c(/C=N/n2cnnc2)c(O)n1-c1ccccc1 | 408 | -1.9% (inactive) | -43% (inactive) | 58.6 | -12.2% (inactive) | 101 | -0.102 (active) | -7.7e-05 (inactive) | 0.00664 (inactive) | -3.33% (inactive) | 6.58% (inactive)
O=S(=O)(NC1CCCC1)c1ccccc1Cl | 739 | -7.3% (inactive) | -2.5% (inactive) | 111 | -21.2% (inactive) | 116 | -0.455 (inactive) | -3.7e-05 (inactive) | 0.00495 (inactive) | 7.42% (inactive) | 15.4% (inactive)
Clc1ccc(-n2nnnc2Sc2ncnc3sccc23)cc1 | 530 | -9% (inactive) | -12.2% (inactive) | 107 | -12.2% (inactive) | 122 | -0.528 (inactive) | -4.1e-05 (inactive) | 0.00502 (inactive) | 5.22% (inactive) | 66.8% (active)
Cc1ccc(-c2ccc(SCC(=O)Nc3nonc3C)nn2)cc1 | 413 | 2.2% (inactive) | -2% (inactive) | 103 | -24.8% (inactive) | 108 | -0.283 (inactive) | -5.6e-05 (inactive) | 0.00591 (inactive) | 9.6% (inactive) | 15.8% (inactive)
